# Screens (PubChem BioAssay)
# Rab9 prom act: qHTS Assay for Rab9 Promoter Activators; Potency, µM (top dose mostly 9.22 µM), usual class: activators; AID 485297, 2010; Huh7 Rab9 promoter-luciferase reporter, luminescence, 24 h; 320,000 compounds, 2.8% hits; also: nearly all actives have a fitted effect of over 60% in size
#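 Cell-based reporter: Huh7 stable for Rab9 promoter-driven luciferase, plated in reduced-serum medium with 10% FBS at 1500 cells/well, compound-treated 24 h at 37 °C, luminescence read after 10 min reagent.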
# ELG1 DNA repair: qHTS screen for small molecules that inhibit ELG1-dependent DNA repair in human embryonic kidney (HEK293T) cells expressing luciferase-tagged ELG1; HEK293T ELG1-luciferase reporter, luminescence, 16 h; DNA damage induced by 5-fluorouridine; 330,000 compounds, 2.3% hits; Potency, µM (top dose mostly 46.1 µM), hits mostly inhibitors; AID 504467, 2011; also: nearly all actives have a fitted effect of over 55% in size
#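 Luminescence from the luciferase reporter, measured 30 min after ONE-Glo reagent at room temperature, was the read-out. Beforehand, 2,000 cells per well were exposed for 16 hr at 37 °C to 5-fluorouridine together with compound or vehicle.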
# NPC1 promoter act: qHTS Assay for NPC1 Promoter Activators; Potency, µM (doses to about 9.22 µM), usual class: activators; 320,000 compounds, 2.4% hits; Huh7 NPC1 promoter luciferase reporter, 24 h; also: nearly all actives have a fitted effect of over 60% in size
#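 Luciferase expression driven by the NPC1 promoter was measured in stably transfected Huh7 cells after a 24 h compound incubation, using a luciferase reagent and a luminescence read.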
# SMN2 splice up: qHTS Assay for Enhancers of SMN2 Splice Variant Expression. HEK293 SMN2-luciferase splicing reporter, luminescence, 30-36 h. Potency, µM (doses to about 46.1 µM), usual class: activators. 210,000 compounds, 2.8% hits; also: nearly all actives have a fitted effect of over 55% in size
#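 HEK293 cells carry an SMN2 minigene-luciferase reporter in which exon 7 inclusion puts luciferase in frame. Cells were seeded at 2000 cells/well, attached for 10-12 hours, then exposed to compounds for 30-36 hours at 37C before ONE-Glo luminescence.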
# FLuc modulator: qHTS profiling assay for firefly luciferase inhibitor/activator using purifed enzyme and Km concentrations of substrates (counterscreen for miR-21 project). purified FLuc, Km substrates, luminescence inhibition. AID 588342, 2011. 360,000 compounds, 6.9% hits. Potency, µM (titrated, usually from 57.5 µM), actives largely listed as inhibitors; also: nearly all actives have a fitted effect of over 55% in size
# Target sequence (P08659 whole entry, looked up): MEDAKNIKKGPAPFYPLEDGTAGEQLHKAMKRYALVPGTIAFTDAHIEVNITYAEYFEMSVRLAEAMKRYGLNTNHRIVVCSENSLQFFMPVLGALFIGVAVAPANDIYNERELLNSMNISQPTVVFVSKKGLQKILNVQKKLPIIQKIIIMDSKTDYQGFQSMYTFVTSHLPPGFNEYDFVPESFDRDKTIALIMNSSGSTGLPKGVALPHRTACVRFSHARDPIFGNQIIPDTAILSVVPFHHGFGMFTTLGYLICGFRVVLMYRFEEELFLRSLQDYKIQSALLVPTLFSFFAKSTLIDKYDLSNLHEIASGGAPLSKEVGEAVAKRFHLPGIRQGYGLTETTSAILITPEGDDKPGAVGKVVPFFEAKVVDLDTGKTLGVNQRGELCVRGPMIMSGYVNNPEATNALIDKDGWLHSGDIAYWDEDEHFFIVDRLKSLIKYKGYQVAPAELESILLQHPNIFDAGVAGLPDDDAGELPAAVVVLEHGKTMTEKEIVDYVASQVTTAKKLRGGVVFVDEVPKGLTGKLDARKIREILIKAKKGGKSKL
#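 Purified P. pyralis luciferase (10nM final) with 10uM D-luciferin and 10uM ATP (Km levels) in 50mM Tris acetate pH 7.5, 10mM Mg acetate, 0.01% Tween-20, 0.05% BSA; qHTS 6-point titration, ~60 µM downward; luminescence read.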
# ELG1 genotox: qHTS screen for small molecules that induce genotoxicity in human embryonic kidney (HEK293T) cells expressing luciferase-tagged ELG1; HEK293T ELG1-luciferase reporter, luminescence, 16 h; Potency, µM (highest dose often 46 µM), usual class: activators; 330,000 compounds, 1.3% hits; AID 504466, 2011; also: nearly all actives have a fitted effect of over 60% in size
#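 Genotoxic stress is detected as increased luminescence from luciferase-tagged ELG1 in HEK293T cells, measured with ONE-Glo after a 16 hr treatment at 37 °C.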
# A number is an active result; i = inactive; ? = inconclusive; nt = not tested or not shown; [ ] = another dose, or the depositor's remark. The list is not random: actives were taken first. Their share in the collection is about 9.4%. Calls follow the shape of the dose curve; as a rule, active = well fitted curve in the direction sought with a large enough effect; inconclusive = small, poorly fitted or top-dose-only effect, or another doubt; inactive = no such curve, though single readings can be large; an effect the other way counts as inactive or inconclusive.
SMILES,Rab9 prom act,ELG1 DNA repair,NPC1 promoter act,SMN2 splice up,FLuc modulator,ELG1 genotox
O=C(Nc1nncs1)C1COc2ccccc2O1 (stereo not drawn),i,?,i,?,?,i
COc1cc(Cl)c(C)cc1NC(=O)CCn1c(=O)c2cccn2c2cccnc21,nt,nt,nt,nt,i,nt
O=C(Nc1ccccc1)c1ccc(NCC2CCCO2)c(S(=O)(=O)N2CCOCC2)c1 (stereo not drawn),i,23µM,i,i,i,i
Cc1ccc(C2=N/C(=C\N3CCCCC3)C(=O)O2)cc1,1.1µM,?,2.2µM,?,5.4µM,4.1µM
CCOc1cc(/C=C2/SC(=Nc3ccccc3)N(Cc3cccnc3)C2=O)ccc1OCC#N,i,18µM,i,i,i,i
O=C(Nc1cc(Cl)ccc1N1CCOCC1)c1ccc(F)c(S(=O)(=O)N2CCOCC2)c1,i,?,i,nt,i,i
O=[N+]([O-])c1ccccc1OCCCN1CCOCC1,i,?,i,i,i,i
COCCN1C(=O)/C(=C/c2ccc(Oc3ccc([N+](=O)[O-])cn3)c(OC)c2)SC1=Nc1ccccc1,i,2.6µM,i,i,i,i
CC(=O)c1ccc(-c2nc3ccccc3n2C)o1,?,?,?,11µM,21µM,21µM
O=C(Cn1ncc2ccsc2c1=O)N1CCN(c2ccc(Cl)cc2)CC1,nt,nt,nt,i,i,nt
Cc1nc(-c2cccc(NC(=O)c3cccc(S(=O)(=O)N4CCCC4)c3)c2)cs1,i,18.3µM,i,nt,?,i
COc1ccc2nc(NC(=O)Nc3ccccc3)sc2c1,0.71µM,?,?,0.89µM,0.48µM,?
CCOc1ccccc1C(=O)Nc1ccc(S(=O)(=O)Nc2onc(C)c2C)cc1,nt,nt,nt,i,?,nt
CCN=c1scc(-c2ccco2)n1/N=C/c1ccc(OC)c(O)c1,nt,nt,nt,?,5.4µM,nt
CC(CNC(=O)c1cc(COc2ccc3ncccc3c2)on1)c1ccccc1 (stereo not drawn),i,10µM,i,nt,i,i
CCOC(=O)c1c(C)[nH]c(C(=O)COC(=O)CNC(=O)c2ccccc2Cl)c1C,?,?,i,nt,11µM,?
Oc1oc(-c2ccccc2)nc1C=NCc1ccccc1,i,?,?,i,17µM,21µM
CCOc1ccc(NC(=O)CCC(=O)NNC(=O)c2ccco2)cc1,i,i,i,i,i,i
Cc1ccc(NC(=O)N(Cc2ccc3c(c2)OCO3)Cc2cc3cc4c(cc3[nH]c2=O)OCCO4)cc1,i,20.6µM,i,i,i,i
N#Cc1c2ccc(O)cc2n2ccccc12,i,4.1µM,i,i,?,i
CCC(=O)NC(=S)Nc1ccc(NC(=O)c2ccco2)cc1,i,?,i,i,?,i
O=C1/C(=C/Nc2ccc3c(c2)OCO3)CCc2ccccc21,0.28µM,?,0.89µM,i,0.12µM,?
CCNC(=O)/C(C#N)=C/c1c(N2CCN(c3ccccc3)CC2)nc2c(C)cccn2c1=O,i[1.84 µM],?,i,nt,i,i
COc1ccccc1NC(=O)c1oc2ccccc2c1NC(=O)Cc1ccccc1,nt,nt,nt,i,i,nt
Cc1ccc2[nH]c(C)c(/C=C/c3cc[n+](C)cc3)c2c1,i,2.59µM,i,nt,i,i
Cc1nc(NC(=S)NC(=O)COc2ccccc2Cl)ccc1Br,i,i,i,i,i,i
N=c1c2c(n(Cc3ccc([N+](=O)[O-])cc3)c3c1CCC3)CCCC2,i,8.2µM,i,i,i,i
COc1ccccc1CCNC(=O)c1ccc(NC(=O)N2CC(C)Sc3ccccc32)cc1 (stereo not drawn),nt,nt,nt,i,i,nt
Cc1ccccc1Cn1c(=O)n(-c2ccc(Cl)cc2)c(=O)c2c3c(sc21)CCCC3,nt,nt,nt,i,i,nt
